Screens from PubChem.
Shown are actives, neighbours in structure and some others; about 8% of the full set was active somewhere.
HT1080 IDH1KD tx – HT-1080 IDH1 knockdown cell toxicity (counter line); Potency, µM (highest dose often 46.1 µM), hits mostly cytotoxic; 360,000 tested, 2% active; HT-1080 IDH1 knockdown viability, ATP luminescence, 48 h
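Using the IDH1-knockdown HT-1080 line run in the same batch and compound series as the NT line, viability after 48 h at 37 °C was determined by CellTiter-Glo luminescence and expressed as % activity.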
KB-V1 cytotox – KB-V1 MDR subline cytotoxicity | 400,000 tested, 3.4% active | KB-V1 MDR cells viability, CellTiter-Glo, 72 h | Potency, µM (doses to about 46.1 µM), most hits filed as cytotoxic | AID 1347076; also: nearly all actives have a fitted effect of over 60% in size
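Cytotoxicity via CellTiter-Glo luminescence after 72 h compound exposure at 37 degrees C. Cells: drug-selected KB-V1 line, DMEM phenol-red free plus 10% FBS. Compounds tested at multiple concentrations; normalized data fitted to concentration-effect curves.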
HT1080-NT tox – kills 2HG-producing HT-1080-NT fibrosarcoma cells; HT-1080-NT fibrosarcoma viability, CellTiter-Glo ATP luminescence, 48 h; Potency, µM (doses to about 46.1 µM), actives largely listed as cytotoxic; 360,000 tested, 1.6% active; AID 686970;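 also: NT is the 2HG producing partner of a matched IDH1 knockdown line; nearly all actives have a fitted effect of over 55% in size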
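Compounds were tested in concentration-response format on HT-1080-NT cells for 48 hours at 37 degrees C. Cell viability came from CellTiter-Glo luminescence; curves were classified by r2, response magnitude and activity.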
KB-3-1 cytotox – kills parental KB-3-1 adenocarcinoma cells; 400,000 tested, 1.4% active; AID 1347075; Potency, µM (highest dose often 46.1 µM), usual class: cytotoxic; KB-3-1 viability, CellTiter-Glo ATP luminescence, 72 h; also: nearly all actives have a fitted effect of over 60% in size
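KB-3-1 parental drug-naive adenocarcinoma cells in DMEM/10% FBS, incubated 72 h at 37 C with pin-transferred compounds across a concentration series. Viability by CellTiter-Glo luminescence; concentration-response curves fitted after normalization.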
SW480 rereplic – DNA re-replication induction in SW480 cells. SW480 DNA re-replication, Hoechst DNA content imaging, 48 h. Potency, µM (highest dose often 46.1 µM), most hits filed as activators. 340,000 tested, 1.8% active; also: nearly all actives have a fitted effect of over 55% in size
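Quantitative HTS format with DMSO vehicle controls; 48 hr drug incubation at 37 C, then 40 min Hoechst staining and scanning imager measurement at 405 nm excitation.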
MCF10A rerep – induces DNA re-replication in MCF 10a normal breast cells; MCF 10A DNA re-replication, Hoechst nuclear intensity, 48 h; Potency, µM (highest dose often 46.1 µM), hits mostly activators; 350,000 tested, 2.9% active; also: nearly all actives have a fitted effect of over 50% in size
Large screens that a line does not name were inactive; ! = not confirmed by another sample. Calls follow the shape of the dose curve; as a rule, active = well fitted curve in the direction sought with a large enough effect; inconclusive = small, poorly fitted or top-dose-only effect, or another doubt; inactive = no such curve, though single readings can be large; an effect the other way counts as inactive or inconclusive.

COc1cc(-c2nnc(NC(=O)CCS(=O)(=O)c3ccccc3)o2)cc(OC)c1OC	HT1080 IDH1KD tx inconclusive, HT1080-NT tox 21µM, SW480 rereplic inconclusive, MCF10A rerep 18µM
COc1ccc(C(=O)NCCS(=O)(=O)NCc2ccc(F)cc2)cc1	SW480 rereplic 3.7µM
CCCc1nc2cc(C)c(Br)c(C)n2c1CC1CCCCC1	HT1080 IDH1KD tx inconclusive, HT1080-NT tox inconclusive, KB-3-1 cytotox 16.4µM (no result: SW480 rereplic, MCF10A rerep)
CCN(CC)C(=O)CSc1nnc(SC(C)C(=O)NC2CC2)s1 (stereo not drawn)	KB-V1 cytotox 25.9µM
Cc1ccc(OCCN(C)C(=O)c2cc(COc3ccc(F)cc3F)on2)cc1	none
CCCn1c(=O)c2c(nc3n2CCCN3CCc2ccccc2)n(C)c1=O	KB-V1 cytotox inconclusive
CCOc1ccc2nc(NCCCNS(=O)(=O)c3ccc(F)cc3)c(C#N)cc2c1	KB-3-1 cytotox 18.4µM, SW480 rereplic inconclusive, MCF10A rerep 2.06µM
Cc1ccnc(OC(C(=O)O)C(OCCc2ccccc2)(c2ccccc2)c2ccccc2)n1 (stereo not drawn)	none
CCCCCCCCCC[n+]1cccc(Br)c1	KB-3-1 cytotox inconclusive (no result: HT1080 IDH1KD tx, HT1080-NT tox, SW480 rereplic, MCF10A rerep)
COc1ccc(-c2ccc(C(=O)Nc3cc(OC)c(OC)c(OC)c3)c3occc23)c(C)c1	HT1080 IDH1KD tx inconclusive, KB-V1 cytotox 6.51µM, KB-3-1 cytotox inconclusive (no result: SW480 rereplic, MCF10A rerep)
CC(=O)c1ccc(-n2nncc2C(C)(C)C)cc1	HT1080-NT tox inconclusive
Cc1ccc(S(=O)(=O)C(C#N)c2nc3ccccc3nc2N2CCCC2)cc1 (stereo not drawn)	KB-V1 cytotox 18µM, MCF10A rerep inconclusive
COc1cc(/C=C/C(=O)c2ccc(Cl)s2)cc(OC)c1O	HT1080 IDH1KD tx 11.2µM, KB-V1 cytotox inconclusive, HT1080-NT tox inconclusive, SW480 rereplic inconclusive, MCF10A rerep inconclusive
O=C(C[C@H]1C(=O)N(c2ccccc2)C[C@@H]1Cc1ccccc1)Nc1ccccc1	KB-V1 cytotox 9.2µM!, KB-3-1 cytotox 23µM! (no result: SW480 rereplic, MCF10A rerep)
CCOc1ccc(C(C(=O)NC(C)(C)C)N(CCOC)C(=O)CCC(=O)Nc2nccs2)cc1 (stereo not drawn)	none
CCOc1cc(/C=N/Nc2nnc(C)n2N)ccc1OC(C)=O	HT1080 IDH1KD tx 21µM, HT1080-NT tox 16µM, MCF10A rerep 18µM
O=C(NC1CC1)c1scc2c1OCCO2	none
CNc1ncnc2sc(-c3ccccc3)cc12	KB-V1 cytotox 9.2µM, KB-3-1 cytotox inconclusive
CC(=O)NC1=NN(C(C)=O)C(C)(c2ccc(Br)cc2)S1 (stereo not drawn)	HT1080 IDH1KD tx 18µM, HT1080-NT tox inconclusive, SW480 rereplic inconclusive, MCF10A rerep inconclusive
O=C(Nc1ccc(F)cc1)c1cccnc1Oc1ccccc1	none
CN(CC(=O)Nc1ccc(N2CCOCC2)cc1)C(=O)CCc1cc(C(C)(C)C)c(O)c(C(C)(C)C)c1	KB-V1 cytotox 3.7µM
C=CC[C@@H](CC(=O)N(CCO)Cc1ccccc1)C(=O)N[C@@H](COC(=O)[C@@H](CC=C)Cc1ccc(F)cc1)Cc1c[nH]c2ccccc12	HT1080 IDH1KD tx inconclusive, KB-V1 cytotox inconclusive, HT1080-NT tox inconclusive, KB-3-1 cytotox inconclusive, MCF10A rerep inconclusive
Cc1onc(-c2ccccc2Cl)c1C(=O)c1ccccc1	none
O=C(NCc1ccccc1)c1cc2ccccc2o1	KB-V1 cytotox inconclusive
CCCCNc1c(-c2ccc(OC)c(Sc3ccc(OC)cc3)c2)nc2cnccn12	HT1080 IDH1KD tx inconclusive, KB-V1 cytotox inconclusive, HT1080-NT tox 29µM, KB-3-1 cytotox inconclusive, SW480 rereplic inconclusive, MCF10A rerep inconclusive
C#CCNS(=O)(=O)c1ccc(F)cc1Br	MCF10A rerep inconclusive
Cc1ccc(-c2cc(-c3ccc(C)o3)nc(N)c2C#N)cc1	SW480 rereplic 23µM, MCF10A rerep inconclusive
CN(C)S(=O)(=O)c1ccc(Cl)c(C(=O)Nc2ccccc2[N+](=O)[O-])c1	KB-V1 cytotox 16µM
COc1ccc(-c2ccc(C(=O)Nc3ccc(NC(C)=O)cc3)c3occc23)c(C)c1	none (no result: SW480 rereplic, MCF10A rerep)
O=C(Nc1ncc2c(n1)-c1ccccc1CC2)c1ccc(Cl)cc1	HT1080 IDH1KD tx inconclusive, KB-V1 cytotox 9.2µM
CCOC(=O)c1ccc(NC(=O)Nc2ccc3c4c(cccc24)C(=O)N3CC)cc1	MCF10A rerep 23µM
O=C1c2ccc3c4c(ccc(c24)C(=O)N1c1cccc(O)c1)CC3	none
Cc1ccc(S(=O)(=O)/N=C2\C=C(Nc3cccc(C(=O)O)c3)C(=O)c3ccccc32)cc1	HT1080 IDH1KD tx 21µM, HT1080-NT tox 23µM, KB-3-1 cytotox 23µM, SW480 rereplic inconclusive, MCF10A rerep inconclusive
COc1ccccc1N1CCN(C(=O)c2noc(C)c2[N+](=O)[O-])CC1	SW480 rereplic inconclusive, MCF10A rerep inconclusive
Cc1ccccc1OC1C(=O)N(Cc2ccc3c(c2)OCO3)C1c1sccc1C (stereo not drawn)	HT1080 IDH1KD tx 13µM, HT1080-NT tox inconclusive, MCF10A rerep inconclusive
COc1ccc(C(C(=O)NC(C)(C)C)N(Cc2ccc(C)cc2)C(=O)CCC(=O)Nc2cc(C)on2)cc1 (stereo not drawn)	KB-3-1 cytotox inconclusive
CC(=O)Nc1ccc(S(=O)(=O)n2nc(-c3ccc(C)cc3)nc2N)cc1	HT1080 IDH1KD tx inconclusive, MCF10A rerep inconclusive
Brc1ccc(CSc2nnc(-c3cnccn3)n2Cc2ccco2)cc1	KB-V1 cytotox 9.2µM, KB-3-1 cytotox inconclusive, MCF10A rerep inconclusive
CCC1=C/C(=C/c2sc3ccccc3[n+]2CC)CC(C)(C)C1	HT1080 IDH1KD tx inconclusive, KB-V1 cytotox inconclusive, HT1080-NT tox 23µM, KB-3-1 cytotox inconclusive, SW480 rereplic inconclusive, MCF10A rerep inconclusive
Cn1cc(CN2CCCC(C(=O)c3ccc(-c4ccccc4)cc3)C2)cn1 (stereo not drawn)	HT1080-NT tox inconclusive
COc1ccc(/C=C\C(=O)O[C@@H]2C(O)C(O[C@@H]3OC(C)[C@H](O[C@@H]4OCC(O[C@H]5O[C@H](CO)[C@@H](O)C(O)C5O)C(O)C4O)C(O)C3O)[C@H](OC(=O)[C@]34CCC(C)(C)C[C@@H]3C3=CCC5[C@@]6(C)CC(O)C(O[C@@H]7OC(CO)C(O)[C@H](O)[C@H]7O)[C@@](C)(C(=O)O)C6CC[C@@]5(C)[C@]3(CO)CC4)O[C@H]2C)cc1 (stereo partly drawn)	HT1080 IDH1KD tx 21µM, HT1080-NT tox inconclusive
CCOc1cc(C(=O)NC(C)C2CC3CCC2C3)cc(OCC)c1OCC (stereo not drawn)	MCF10A rerep 13µM
COc1ccc(-c2cc(C3CCN(C(=O)OC(C)(C)C)CC3)[nH]n2)cc1	KB-V1 cytotox 13µM, KB-3-1 cytotox inconclusive
CC(C(=O)N1CCCC1)N1CCN(S(=O)(=O)c2ccc(C(C)(C)C)cc2)CC1 (stereo not drawn)	none
COc1c(Cl)cccc1-c1cn2ccccc2n1	HT1080 IDH1KD tx inconclusive, KB-V1 cytotox 12µM, HT1080-NT tox inconclusive
CC(C)Oc1ccc(C(=O)CCN2CCOCC2)cc1	KB-V1 cytotox inconclusive, SW480 rereplic inconclusive, MCF10A rerep inconclusive
CCOc1ccc(C)cc1S(=O)(=O)N1CCCCC1	KB-V1 cytotox inconclusive
Cc1cc(C)nc(SCc2nnc(SCC(=O)Nc3cc(C(F)(F)F)ccc3Cl)o2)n1	none
